D1 ag – Allosteric Agonists of the Human D1 Dopamine Receptor: qHTS. AID 504660, 2011. 360,000 compounds, 1% hits. D(1A) dopamine receptor (Homo sapiens), P21728. HEK293 T-REx D1 cells, calcium flux, agonist mode. activation, % at 2 µM
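Tetracycline-induced HEK293 TREx D1 cells, force-coupled to calcium signalling, were dye-loaded with a no-wash calcium kit. Compound was pin-added after a 10 s baseline. Fluorescence was read kinetically at 1 cycle/s for 180 s, with calcium rises flagged as agonism.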
D1 potentiator – Potentiators of Human D1 Dopamine Receptor: qHTS | HEK293 TREx D1 cells, calcium flux, dopamine EC20 potentiation | D(1A) dopamine receptor (Homo sapiens), P21728 | 360,000 compounds, 0.036% hits | potentiation, % at 10 µM; in the data active means potentiation above about 30%
D1 antagonist – Antagonist of Human D 1 Dopamine Receptor: qHTS; HEK293 TREx D1 cells, calcium flux, dopamine EC80; hits give low values; activity change, negative = inhibition, % at 10 µM; D(1A) dopamine receptor (Homo sapiens), P21728; 360,000 compounds, 3.2% hits; in the data active means activity change below about -30%
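Allosteric or orthosteric antagonism assessed as attenuation of the calcium response to EC80 dopamine, added 180 s after compound, in induced HEK293 Trex D1 cells loaded with no-wash calcium dye.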
TRHR ag – qHTS for Small Molecule Agonists and Allosteric Enhancers of Human TRH Receptor: Primary Screen for Agonists; Thyrotropin-releasing hormone receptor (Homo sapiens), P34981; TRHR cells, calcium flux fluo-8, FDSS agonist mode; activation, % at 2 µM; 360,000 compounds, 0.18% hits
Target sequence (P34981 whole entry, looked up): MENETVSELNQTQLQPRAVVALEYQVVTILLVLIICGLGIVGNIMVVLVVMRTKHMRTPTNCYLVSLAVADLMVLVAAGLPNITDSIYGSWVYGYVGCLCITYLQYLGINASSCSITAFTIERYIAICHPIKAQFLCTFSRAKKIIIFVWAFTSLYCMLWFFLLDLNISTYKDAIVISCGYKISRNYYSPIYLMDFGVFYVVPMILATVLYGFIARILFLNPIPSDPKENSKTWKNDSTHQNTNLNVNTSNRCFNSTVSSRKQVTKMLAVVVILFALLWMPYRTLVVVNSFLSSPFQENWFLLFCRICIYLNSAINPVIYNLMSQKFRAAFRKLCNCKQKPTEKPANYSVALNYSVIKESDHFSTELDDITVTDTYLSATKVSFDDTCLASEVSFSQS
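Agonist-mode FDSS calcium read (Ex 480/Em 530, 1 s cycles) in 1536-well TRHR cells with fluo-8 dye, after 10-cycle baseline and 23 nL compound addition; TRH at EC20 (10 nM final) added afterwards for the enhancer phase.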
TRHR PAM – qHTS for Small Molecule Agonists and Allosteric Enhancers of Human TRH Receptor: Primary Screen for Enhancers | enhancement, % at 2 µM | Thyrotropin-releasing hormone receptor (Homo sapiens), P34981 | TRHR cells, fluo-8 calcium fluorescence, EC20 TRH enhancement | AID 493056, 2011 | 360,000 compounds, 0.66% hits; in the data active means enhancement above about 30%
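Enhancer read-out: after compound pinning and an initial kinetic agonist-mode read, an EC20 of TRH (10 nM final) was injected and fluo-8 calcium signal (Ex 480/Em 530) followed at 1 s/cycle for 100 cycles in TRHR-expressing cells.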
Epigenetic derep – Quantitative High-Throughput Screen for Regulators of Epigenetic Control; Potency, µM (top dose mostly 53.9 µM), actives largely listed as activators; 280,000 compounds, 0.2% hits; murine LDR cells, GFP reporter derepression, 30 h; active means well fitted activation curve with a large enough effect; inconclusive means small, poorly fitted or top-dose-only effect; further: nearly all actives have a fitted effect of over 60% in size
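Derepression of a silenced CMV-GFP reporter in murine LDR cells is scored by enumerating GFP-positive cells with a laser-scanning microplate cytometer after 30 hours of treatment at 37 C.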
Large screens that a line does not name were inactive; ! = a repeat was not active. Only some compounds are listed: those with a hit (about 4.6% of all), similar ones and a draw of the others. Unless noted, no stated cut-off is given here; in the data, active means activation above about 30%; inactive means the rest.

COc1ccc(Cc2nc3ccc(C(=O)NCc4cc(Br)ccc4OC)cc3o2)cc1	none
O=C(NCCCN1CCN(c2ccccc2F)CC1)Nc1ccccc1[N+](=O)[O-]	D1 antagonist -54
O=C(NCCN1CCN(c2cccc(Cl)c2)CC1)C1COc2ccccc2C1 (centres undefined)	D1 antagonist -86
CCOC(=O)c1cncc(C#CCOC(=O)Nc2ccc(OC(F)(F)F)cc2)c1	D1 antagonist -34
COC(=O)c1ccccc1NC(=O)N1CCC(N2CCN(Cc3ccc(F)cc3)C(=O)C2=O)CC1	D1 antagonist -39
COc1cc(CN2CCN(C(=O)c3ccc(-c4ccccc4)cc3)CC2)cc(OC)c1OC	TRHR PAM 33
CC[n+]1c(C=C2C=C(C)OC(C)=C2)sc2ccccc21	Epigenetic derep 7.9µM
CCOc1ccc(CCNC(=O)CCn2c(=O)c3cccn3c3ccc(F)cc32)cc1OCC	none
O=C(CCc1nc2ccccc2[nH]c1=O)OCc1ccc(S(=O)(=O)N2CCOCC2)cc1	TRHR PAM 35.6
CCc1cccc(NC(=O)Nc2cccs2)c1	none
CC(=O)c1ccc(NC(=O)/C=C/c2ccc(C)cc2)cc1	none
O=[N+]([O-])c1c(NCCO)cc(N2CCN(Cc3ccc4c(c3)OCO4)CC2)c2nonc12	none
COc1ccc(N=Cc2c[nH][nH]c2=O)cc1	D1 antagonist -33
Cn1nnnc1SCCCNCc1cccc(OCc2ccccc2)c1	none
COC(=O)Cc1ccc(NC(=S)NCCC(C)C)cc1	none
CC(=O)N1CCC(N(C(=O)Nc2ccc(C)c(C)c2)C2CCCC2)CC1	none
CCc1ccc(OCC(=O)Nc2ccc(S(=O)(=O)Nc3ccccn3)cc2)cc1	D1 ag 42 (no result: Epigenetic derep)
CCOc1ccc2c(c1)nc(C)n2C	D1 antagonist -47
COCCN(C(=O)COC(=O)C1=COCCO1)c1c(N)n(Cc2ccccc2)c(=O)[nH]c1=O	D1 antagonist -61.5 (no result: Epigenetic derep)
CC(=O)N1N=C(c2ccccc2)OC1(C)CC(=O)Nc1ccccc1 (centres undefined)	none
CNC(=O)[C@H](C)/C=C(\c1cccnc1)C(NC(=O)OCc1ccccc1)c1ccc(C(=O)OC)cc1 (some centres undefined)	none (no result: D1 ag, D1 potentiator, D1 antagonist, TRHR ag, TRHR PAM)
COc1nccnc1NS(=O)(=O)c1ccc(NC(=S)NC(=O)/C=C/c2ccc(F)cc2)cc1	D1 antagonist -38
COCCN(Cc1cc2cc(C)c(C)cc2nc1Cl)C(=O)Nc1ccccc1	none
Cc1cc2cc(C#N)c(SCC(=O)Nc3nonc3C)nc2cc1C	none (no result: Epigenetic derep)
Cc1ccc(S(=O)(=O)Nc2ccc3c(c2)OCCO3)cc1	none
C/C(=N\O)c1ccc(Cl)cc1Cl	none
CCn1c(=O)cc(SCC(=O)NCCc2ccc(OC)cc2OC)c2ccccc21	none
COC(=O)CC(=O)Cc1nc(N)nc(Nc2ccc(C)c(C)c2)n1	D1 antagonist -50
Cc1cccc(C(c2sc3nc(-c4ccco4)nn3c2O)N2CCN(c3ccccc3)CC2)c1 (centres undefined)	none (no result: D1 antagonist)
C=CCC(NCc1ccco1)c1ccc(OC)cc1OC (centres undefined)	none
O=C1/C(=C/c2cccc(O)c2)SC(=S)N1CC1CCCO1 (centres undefined)	none
CCOC(=O)Cn1c(=O)oc2cc(S(=O)(=O)N3CCC(C(=O)OCC)CC3)ccc21	none
O=C(Cc1ccccc1)Nc1ccc(Br)c(Cl)c1	D1 antagonist -55
COc1ccc(C(=O)COC(=O)CCN2C(=O)C3C4CC(C(Br)C4Br)C3C2=O)cc1 (centres undefined)	none
CCC(=O)Nc1ccc(C(=O)n2nc(C)cc2C)cc1	none
CNC(=O)C1CC(=O)N/C(=N/N=C(\C)c2cccs2)S1 (centres undefined)	D1 antagonist -31.5
CC(C)N1CC2=C(OC(N)=C(C#N)C2c2cccnc2)/C(=C/c2cccnc2)C1 (centres undefined)	TRHR PAM 34
CCOC(=O)CN(c1ccccn1)S(=O)(=O)c1ccccc1	none
CCCCNC(=S)Nc1ccc([N+](=O)[O-])cc1	D1 antagonist -33
Cc1ccc(C(=O)Nc2cccc(-c3nc4cccnc4s3)c2C)cc1	none
CCCCNc1nc(C)nc2c1nc(-c1ccccc1)n2CCN1CCCC1	none (no result: D1 ag, D1 potentiator, D1 antagonist, TRHR ag, TRHR PAM)
CCC(=O)NC(=S)Nc1ccc(NC(=O)c2cccc([N+](=O)[O-])c2C)cc1	D1 antagonist -39.8
COc1cc(CN2CCc3ccc(NC(=O)CCc4ccccc4OC)cc3C2)ccc1O	none (no result: Epigenetic derep)
c1ccc(Nc2nc3ccccc3n3nnnc23)cc1	D1 antagonist -69
CCCN(CCC)C(=O)c1cc2c(=O)n3cccc(C)c3nc2s1	D1 antagonist -60!
Cc1cccc(Oc2nccc(C(F)(F)F)c2C(=O)Nc2ccc(F)cc2F)c1	D1 antagonist -54
O=C(COC(=O)CCS(=O)(=O)c1ccccc1)Nc1cc(S(=O)(=O)N2CCCCC2)ccc1Cl	none (no result: Epigenetic derep)
CCCCN1C(=O)C(O)(c2c(C)[nH]c3ccccc23)c2ccccc21 (centres undefined)	none
NC(=O)C1CCN(C(=O)Nc2csc3ccccc23)CC1	D1 antagonist -60.6
N#C/C(=C\c1cc(O)c(O)c(O)c1)C(N)=O	none
CCOC(=O)c1ccc(NC(=O)Cn2nc(C)c3ccccc3c2=O)cc1	D1 potentiator 40, TRHR PAM 30 (no result: Epigenetic derep)
O=C(Nc1ccc(Nc2ccccc2)cc1)c1c(F)c(F)c(F)c(F)c1F	D1 antagonist -30.6 (no result: Epigenetic derep)
CCCCC(=NCCc1c(C)[nH]c2ccc(OC)cc12)C1=C(O)CC(c2ccccc2)CC1=O (centres undefined)	D1 antagonist -34
COc1ccc(N2CCN(C(=O)Cc3noc4ccc(C)cc34)CC2)cc1	none

Source: PubChem (National Center for Advancing Translational Sciences (NCATS))
